# Measurements reported in PubChem BioAssay (NCI).
# Compounds without any hit were thinned out: in the full panel of roughly 83,000, 20% have a hit.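 Plates (96-well) were seeded with cells, treated with compound at one concentration, and incubated for 48 hours before percent growth was determined.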 Active and inactive are the calls of the source. The calls were made as follows: active = growth percent below 10; inactive = the rest.
# Tested on: A549/ATCC NSCLC
# Assay: NCI-60 one-dose screen, 48 h (100 = growth as untreated, 0 = no growth, -100 = all killed)
# Conditions: 10 µM unless noted
row,SMILES,growth
1,CCOC(=O)c1ccccc1-c1c2ccc(=[N+](C)C)cc-2oc2cc(N(C)C)ccc12,12% (inactive)
2,O=C(Nc1ncc(Cc2cc(C(F)(F)F)ccc2Cl)s1)c1cccs1,37.8% (inactive)
3,Clc1ccccc1-c1cnn2cc(-c3ccccc3)cnc12,70.5% (inactive)
4,NC1(CO)COC(c2ccccc2)OC1 (stereo not drawn),101% (inactive)
5,COc1cc(OC)cc(-c2ccc(-c3ccc(C(=N)N)o3)o2)c1,47.1% (inactive)
6,CN1CCN(Cc2ccc(NC(=O)c3cncc(C#Cc4cnc5ccc(Cl)nn45)c3)cc2C(F)(F)F)CC1,4.24% (active)
7,NS(=O)(=O)c1ccc(NC(=O)/C(=C\c2ccc(Cl)cc2Cl)NC(=O)c2ccccc2)cc1,105% (inactive)
8,C/C=C(/C)n1cnc2c(Nc3ccccn3)nc(Cl)nc21,104% (inactive)
9,CS(=O)(=O)Nc1cc(-c2ccc3ncc(C#N)c(Nc4ccc(F)c(Cl)c4)c3c2)cnc1Cl,5.08% (active)
10,CNC(=O)c1cc(Oc2cccc3nc(NC(=O)Nc4cc(C(F)(F)F)ccc4Cl)ccc23)ccn1,90% (inactive)
11,CN1CCN(Cc2ccc(NC(=O)c3cncc(C#Cc4cnc(N)c5ccc(F)cc45)c3)cc2C(F)(F)F)CC1,24.4% (inactive)
12,CCN1CCN(CC(=O)Nc2nc3ccc(NCc4ccc(F)cc4)cc3s2)CC1,99.8% (inactive)
13,COc1ccc(NC(=O)Nc2ccc(OCCCCCC(=O)NO)cc2)cc1,90.3% (inactive)
14,CNC1=CC(=O)c2c(C(=O)OC)c(C)[n+]([O-])c(C)c2C1=O,55.3% (inactive)
15,Nc1nc(NC(=O)Nc2ccc(C(=O)O)cc2)nn1-c1ccc(S(N)(=O)=O)cc1,82.8% (inactive)
16,O=C(CCCCCCN1CC(=O)N2[C@H](c3ccc(Cl)cc3)c3[nH]c4ccccc4c3C[C@@H]2C1=O)NO,90.1% (inactive)
17,CC(=O)OC[C@]12CC[C@@H]([C@@H](C)c3nnc(-c4ccncc4)o3)[C@@H]1[C@H]1CC[C@@H]3[C@@]4(C)CC[C@H](OC(C)=O)C(C)(C)[C@@H]4CC[C@@]3(C)[C@]1(C)CC2,62.5% (inactive)
18,Cc1ccc(C(=O)Nc2cccc(C#Cc3cccc4[nH]nc(N)c34)c2)cc1C(F)(F)F,67.5% (inactive)
19,CCCCNC(=O)Oc1ccc(/C(=C(/C)Cc2ccc(OC)cc2)c2ccc(OCCN3CCCCCC3)cc2)cc1,68% (inactive)
20,Cc1ccc2nc(/C(C#N)=C(/CCCO)NC(Cc3ccccc3)C(=O)OCc3ccccc3)[nH]c(=O)c2c1 (stereo not drawn),114% (inactive)

row,SMILES,growth
1,O=C1/C(=C2\SC(=S)N(C3CC3)C2=O)SC(=S)N1C1CC1,98.1% (inactive)
2,CC1=CC(c2ccco2)=C2C(N)=NNC2N1 (stereo not drawn),101% (inactive)
3,Nc1nc2c(c3ncccc13)C(c1cccc(Cl)c1)Cc1ncccc1-2 (stereo not drawn),18.6% (inactive)
4,O=C(O)c1ccc(-c2ccc(/C=N/Nc3nc(Nc4ccccc4)nc(N4CCCCC4)n3)o2)cc1,63.5% (inactive)
5,COC(=O)c1c2c(c(C)[n+]([O-])c1C)C(=O)C(NCc1cccc(Cl)c1)=CC2=O,6.34% (active)
6,Fc1ccc(Cn2cc(CSc3nc4ccccc4o3)nn2)cc1,103% (inactive)
7,CC1CCN(C(=O)CCCl)c2ccccc21 (stereo not drawn),96.6% (inactive)
8,CC1CCN(C(=S)SCC(=O)NC(=O)c2ccccc2)CC1,105% (inactive)
9,CCOc1ccc(-n2nc(C(=O)NCc3ccccc3OC)nc2-c2cc(OC)c(OC)c(OC)c2)cc1,34.5% (inactive)
10,COc1ccc(C(=O)N2c3ccccc3Sc3ccccc32)c(C(F)(F)F)c1,25.3% (inactive)
11,O=C(N=Nc1c(O)[nH]c2ccccc12)Nc1ccc(F)cc1,87.5% (inactive)
12,O=C(O)c1cn(C2CC2)c2cc(N3CCN(C(=O)Nc4nc(-c5ccc(Br)cc5)cs4)CC3)c(F)cc2c1=O,14.3% (inactive)
13,CCN1C(=O)N(CC)C2C1NN=c1s/c(=C\c3ccc(C(F)(F)F)cc3)c(=O)n12 (stereo not drawn),5.31% (active)
14,Cc1ccc(C(=O)c2ccc(CC(=O)N=Nc3c(O)[nH]c4ccc(Br)cc34)n2C)cc1,87.2% (inactive)
15,Cc1ccc(Cl)cc1NC(=O)c1sc2nc3c(cc2c1N)C(=O)CCC3,53.9% (inactive)
16,Clc1ccc(-c2cc(-c3ccccc3)nc(NCCNc3ccnc4cc(Cl)ccc34)n2)cc1,36.3% (inactive)
17,N#C/C(=C\c1cn(Cc2ccccc2)c2ccccc12)C(=O)Nc1ncc(Cc2ccccc2Cl)s1,8.73% (active)
18,CC/C=C\C[C@H](O)C/C=C1/C(=O)C=C[C@@H]1C/C=C\CCCC(=O)O,75.9% (inactive)
19,C#Cc1cccc(Nc2nc(C)nc3cc(NC(=O)CCl)ccc23)c1,5.92% (active)

# Tested on: 786-0 renal
# Assay: as above
# Conditions: 10 µM unless noted
row,SMILES,growth
1,CCOC(=O)c1ccccc1-c1c2ccc(=[N+](C)C)cc-2oc2cc(N(C)C)ccc12,20.5% (inactive)
2,O=C(Nc1ncc(Cc2cc(C(F)(F)F)ccc2Cl)s1)c1cccs1,79.6% (inactive)
3,Clc1ccccc1-c1cnn2cc(-c3ccccc3)cnc12,76.7% (inactive)
4,NC1(CO)COC(c2ccccc2)OC1 (stereo not drawn),106% (inactive)
5,COc1cc(OC)cc(-c2ccc(-c3ccc(C(=N)N)o3)o2)c1,69% (inactive)
6,CN1CCN(Cc2ccc(NC(=O)c3cncc(C#Cc4cnc5ccc(Cl)nn45)c3)cc2C(F)(F)F)CC1,-53% (active)
7,NS(=O)(=O)c1ccc(NC(=O)/C(=C\c2ccc(Cl)cc2Cl)NC(=O)c2ccccc2)cc1,104% (inactive)
8,C/C=C(/C)n1cnc2c(Nc3ccccn3)nc(Cl)nc21,101% (inactive)
9,CS(=O)(=O)Nc1cc(-c2ccc3ncc(C#N)c(Nc4ccc(F)c(Cl)c4)c3c2)cnc1Cl,6.73% (active)
10,CNC(=O)c1cc(Oc2cccc3nc(NC(=O)Nc4cc(C(F)(F)F)ccc4Cl)ccc23)ccn1,68.8% (inactive)
11,CN1CCN(Cc2ccc(NC(=O)c3cncc(C#Cc4cnc(N)c5ccc(F)cc45)c3)cc2C(F)(F)F)CC1,-76.8% (active)
12,CCN1CCN(CC(=O)Nc2nc3ccc(NCc4ccc(F)cc4)cc3s2)CC1,93% (inactive)
13,COc1ccc(NC(=O)Nc2ccc(OCCCCCC(=O)NO)cc2)cc1,97.1% (inactive)
14,CNC1=CC(=O)c2c(C(=O)OC)c(C)[n+]([O-])c(C)c2C1=O,97.9% (inactive)
15,Nc1nc(NC(=O)Nc2ccc(C(=O)O)cc2)nn1-c1ccc(S(N)(=O)=O)cc1,97.8% (inactive)
16,O=C(CCCCCCN1CC(=O)N2[C@H](c3ccc(Cl)cc3)c3[nH]c4ccccc4c3C[C@@H]2C1=O)NO,92.9% (inactive)
17,CC(=O)OC[C@]12CC[C@@H]([C@@H](C)c3nnc(-c4ccncc4)o3)[C@@H]1[C@H]1CC[C@@H]3[C@@]4(C)CC[C@H](OC(C)=O)C(C)(C)[C@@H]4CC[C@@]3(C)[C@]1(C)CC2,80.4% (inactive)
18,Cc1ccc(C(=O)Nc2cccc(C#Cc3cccc4[nH]nc(N)c34)c2)cc1C(F)(F)F,62.6% (inactive)
19,CCCCNC(=O)Oc1ccc(/C(=C(/C)Cc2ccc(OC)cc2)c2ccc(OCCN3CCCCCC3)cc2)cc1,76.3% (inactive)
20,Cc1ccc2nc(/C(C#N)=C(/CCCO)NC(Cc3ccccc3)C(=O)OCc3ccccc3)[nH]c(=O)c2c1 (stereo not drawn),93.9% (inactive)

row,SMILES,growth
1,O=C1/C(=C2\SC(=S)N(C3CC3)C2=O)SC(=S)N1C1CC1,98.6% (inactive)
2,CC1=CC(c2ccco2)=C2C(N)=NNC2N1 (stereo not drawn),97.6% (inactive)
3,Nc1nc2c(c3ncccc13)C(c1cccc(Cl)c1)Cc1ncccc1-2 (stereo not drawn),22.6% (inactive)
4,O=C(O)c1ccc(-c2ccc(/C=N/Nc3nc(Nc4ccccc4)nc(N4CCCCC4)n3)o2)cc1,61.5% (inactive)
5,COC(=O)c1c2c(c(C)[n+]([O-])c1C)C(=O)C(NCc1cccc(Cl)c1)=CC2=O,39.5% (inactive)
6,Fc1ccc(Cn2cc(CSc3nc4ccccc4o3)nn2)cc1,91.1% (inactive)
7,CC1CCN(C(=O)CCCl)c2ccccc21 (stereo not drawn),110% (inactive)
8,CC1CCN(C(=S)SCC(=O)NC(=O)c2ccccc2)CC1,103% (inactive)
9,CCOc1ccc(-n2nc(C(=O)NCc3ccccc3OC)nc2-c2cc(OC)c(OC)c(OC)c2)cc1,41.5% (inactive)
10,COc1ccc(C(=O)N2c3ccccc3Sc3ccccc32)c(C(F)(F)F)c1,38.8% (inactive)
11,O=C(N=Nc1c(O)[nH]c2ccccc12)Nc1ccc(F)cc1,97.3% (inactive)
12,O=C(O)c1cn(C2CC2)c2cc(N3CCN(C(=O)Nc4nc(-c5ccc(Br)cc5)cs4)CC3)c(F)cc2c1=O,27.3% (inactive)
13,CCN1C(=O)N(CC)C2C1NN=c1s/c(=C\c3ccc(C(F)(F)F)cc3)c(=O)n12 (stereo not drawn),24.9% (inactive)
14,Cc1ccc(C(=O)c2ccc(CC(=O)N=Nc3c(O)[nH]c4ccc(Br)cc34)n2C)cc1,97.6% (inactive)
15,Cc1ccc(Cl)cc1NC(=O)c1sc2nc3c(cc2c1N)C(=O)CCC3,89.3% (inactive)
16,Clc1ccc(-c2cc(-c3ccccc3)nc(NCCNc3ccnc4cc(Cl)ccc34)n2)cc1,-90.9% (active)
17,N#C/C(=C\c1cn(Cc2ccccc2)c2ccccc12)C(=O)Nc1ncc(Cc2ccccc2Cl)s1,6.01% (active)
18,CC/C=C\C[C@H](O)C/C=C1/C(=O)C=C[C@@H]1C/C=C\CCCC(=O)O,68.5% (inactive)
19,C#Cc1cccc(Nc2nc(C)nc3cc(NC(=O)CCl)ccc23)c1,-72.5% (active)
